Laboratory results published in PubChem BioAssay AID588674 (Broad Institute, 2011).
In all, about 360,000 compounds went through this assay and about 1,800 (0.5%) were called active. This excerpt belongs to a sample that is enriched for actives. Values without a mark were called inactive.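 Rule for the calls: active = mean inhibition of at least 75% with every replicate also reaching 75%; inconclusive = mean inhibition at least 75% but some replicate below; inactive = mean inhibition below 75%.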

experiment: Shn3 3'UTR reporter decrease in osteoblasts – cell-based, Clone20 osteoblasts, firefly luciferase, set 2, Schnurri-3 inhibitor project, primary screen (AID 588674); settings: Clone20 osteoblast Shn3 3'UTR firefly luciferase, 24 h; at 12.5 µM; active compounds read high;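 note: 0% = median of neutral control wells and 100% = pilot-screen positive control compound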

Row | Compound | inhibition
1 | Cc1ccc(N2C(=O)NC(=O)C(CCc3ccncc3)(Cc3cccc(Cl)c3Cl)C2=O)cc1 (stereo not given) | -0.01%
2 | Cc1ccc(S(=O)(=O)N(C)c2ccc(C(=O)NCC3(N(C)C)CCCCC3)cc2)cc1 | -2.63%
3 | Cc1ccc(C2CN(C)CC2C(=O)c2ccc(F)cc2)cc1 (stereo not given) | 6.66%
4 | CN1C2C=C(N(C(=O)c3ccc(Cl)cc3)c3ccccc3)CC1CC2 (stereo not given) | -7.65%
5 | Clc1ccc2nc3c(c(-c4ccccc4)c2c1)CNCC3 | 14.4%
6 | CCC(C)(O)C(=O)OC1C(=O)OC2CC3C(C)=CC(=O)C(O)C3(C)C3C4(O)OCC23C1C(C)C4O (stereo not given) | 91.5% (active)
7 | O=C1NC(=O)C(CCc2ccccn2)(Cc2cccc(Cl)c2Cl)C(=O)N1c1ccc(Br)cc1 (stereo not given) | 13.7%
8 | CCCCCCCCCCCCn1ccc(=N)cc1 | 90.6% (active)
9 | O=C1C2CCN(CC2)C1(CO)CO | -25.5%
10 | CCC(=O)c1ccc(OCC(=O)N2CCN(CC(=O)Nc3ccc(C)cc3)CC2)cc1 | 19.6%
11 | Nc1ccc(C(=O)N/N=C2/CN3CCC2CC3)cc1 | -22.5%
12 | CC(=O)OC1C2(CC3N4C(=O)C5(CO)SSC4(CC31O)C(=O)N5C)OC(C)C(C)(C)C2=O (stereo not given) | 98.1% (active)
13 | C[C@]12CCC3C(CC[C@H]4[C@H](O)[C@H](O)CC[C@]34C)C1CCC2=O (stereo not given in full) | -16.7%
14 | O=C(c1ccccc1)C(O)(CN1CCCCC1)c1ccccc1 (stereo not given) | 5.93%
15 | CCN1C(=O)C(=Cc2c(C)n(CC(=O)NCC3CCCO3)c3ccccc23)C(=O)N(CC)C1=S (stereo not given) | 1.7%
